Only some compounds are listed: those with a hit (about 5.2% of all), similar ones and a draw of the others.
EphB4 ephrin blk: blocks human EphB4 binding to ephrin-B2; actives 0.15% (n = 97,000); inhibition, % at 7 µM; AID 720; EphB4 LBD / TNYL-RAW-Alexa532 peptide, fluorescence polarization;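 active = inhibition above the screen-wide mean inhibition plus 3 SD, cut at about 15% in these data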
Target sequence (P54760 whole entry, looked up, the tested form may be a part): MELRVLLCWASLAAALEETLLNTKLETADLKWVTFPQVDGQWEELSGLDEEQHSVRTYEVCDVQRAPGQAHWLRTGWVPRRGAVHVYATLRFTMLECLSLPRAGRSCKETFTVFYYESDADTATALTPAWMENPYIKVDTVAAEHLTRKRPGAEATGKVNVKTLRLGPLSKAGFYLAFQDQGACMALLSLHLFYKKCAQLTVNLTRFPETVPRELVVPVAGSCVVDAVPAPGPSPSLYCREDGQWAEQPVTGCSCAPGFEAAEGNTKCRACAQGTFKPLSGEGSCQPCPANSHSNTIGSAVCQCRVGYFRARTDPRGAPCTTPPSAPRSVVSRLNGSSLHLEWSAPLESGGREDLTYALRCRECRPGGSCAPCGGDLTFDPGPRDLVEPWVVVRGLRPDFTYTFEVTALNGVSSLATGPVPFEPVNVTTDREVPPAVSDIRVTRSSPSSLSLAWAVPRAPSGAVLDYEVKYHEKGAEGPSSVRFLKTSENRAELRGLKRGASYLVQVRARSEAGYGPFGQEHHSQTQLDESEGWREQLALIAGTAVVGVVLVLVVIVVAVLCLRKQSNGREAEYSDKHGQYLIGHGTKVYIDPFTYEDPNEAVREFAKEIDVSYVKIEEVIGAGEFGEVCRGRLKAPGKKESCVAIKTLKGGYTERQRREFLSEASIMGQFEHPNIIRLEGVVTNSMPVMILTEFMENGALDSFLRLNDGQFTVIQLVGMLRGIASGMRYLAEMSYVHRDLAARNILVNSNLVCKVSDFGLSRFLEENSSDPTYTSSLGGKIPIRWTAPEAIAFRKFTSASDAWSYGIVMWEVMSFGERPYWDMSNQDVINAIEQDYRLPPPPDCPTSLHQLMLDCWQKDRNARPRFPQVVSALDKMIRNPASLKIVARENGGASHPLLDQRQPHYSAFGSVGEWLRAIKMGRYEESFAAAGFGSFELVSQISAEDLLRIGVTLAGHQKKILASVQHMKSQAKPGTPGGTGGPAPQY
Calb biofilm kill: kills Candida albicans biofilms | C. albicans biofilm + clotrimazole, Alamar Blue | actives 0.14% (n = 85,000) | AID 834 | inhibition, % at 6 µM;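 active = inhibition above 20%; inactive = inhibition below 20%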;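 also: preformed 24 hr biofilms exposed to compound for 48 hr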
PostGolgi yeast: growth inhibition of a yeast mutant, post-Golgi transport screen | actives 0.9% (n = 98,000) | post-Golgi transport phenotypic cell assay | inhibition, % at 10 µM;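 also: yeast cells grown in 1536-well plates; yeast grown about 18 h at 30C before absorbance read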
PostGolgi ctrl: growth of the yeast control strain, post-Golgi counter-screen; efflux-deficient yeast background strain, growth absorbance A615, 16 h; inhibition, % at 10 µM; actives 5% (n = 98,000); AID 738
Each line names hits and unclear results; the compound was inactive in the other large screens. Rule as the data show it, unless noted: active = inhibition above about 30%; inactive = the rest.

CC1=NN(C(N)=S)C(=O)C1N=Nc1ccccc1C (stereo not drawn)	PostGolgi ctrl 30
CCOC(=O)Cc1cnc(NC(=O)NC(C(=O)OCC)(c2ccccc2)C(F)(F)F)s1 (stereo not drawn)	none
CN1C(=O)/C(=C\c2ccccc2)Sc2ccc(C(=O)N3CCN(c4ccccn4)CC3)cc21	PostGolgi ctrl 31.8 (no result: Calb biofilm kill)
O=C(c1ccccc1OCc1ccccc1Br)N1CCN(c2ncccn2)CC1	none
CC1=NN(C(N)=S)C(=O)C1N=Nc1c(C)cc(C)cc1C (stereo not drawn)	PostGolgi ctrl 32
Cc1cc(N2CCC(C)CC2)c(F)cc1[N+](=O)[O-]	none (no result: Calb biofilm kill)
O=C(Nc1nnc(-c2ccccc2Cl)o1)c1cccnc1	none
CC(=O)Nc1sc2c(c1CN1CCN(C)CC1)CCCC2	none
O=C(Nn1c(-c2ccc(F)cc2)nc2ccccc2c1=O)C1CCCCC1	none
CCOC(=O)N1CCC(N(C(=O)Nc2ccc(CC)cc2)C(C)CC)CC1 (stereo not drawn)	PostGolgi ctrl 30.1
Cc1ccc(C(=O)NCCSc2ccc(Cl)cc2)cc1[N+](=O)[O-]	PostGolgi ctrl 35.6 (no result: Calb biofilm kill)
CON1C(=O)C(=O)N(OC)C2CCCCC21 (stereo not drawn)	none (no result: Calb biofilm kill)
c1ccc(-c2nc(N3CCCCCC3)nc(-n3ccnc3)n2)cc1	PostGolgi yeast 62, PostGolgi ctrl 72
S=c1nc(-c2cccc(Br)c2)[nH][nH]1	none (no result: EphB4 ephrin blk)
CC(Oc1ccc(Cl)cc1Cl)C(=O)N/N=C1\CCCc2ccccc21 (stereo not drawn)	none (no result: Calb biofilm kill)
c1cc2ccc3ccc(-n4cnnn4)c4ccc(c1)c2c34	PostGolgi ctrl 30 (no result: Calb biofilm kill)
C=CCn1c(COc2ccc(Cl)cc2)nnc1SCc1ccc(C#N)cc1	PostGolgi yeast 47, PostGolgi ctrl 41
O=C(c1ccco1)N1CCN(C(=O)N2c3ccccc3Sc3ccccc32)CC1	PostGolgi ctrl 43.8
CCc1ccc2c(c1)/C(=N/N(C)C(=S)NC)C(=O)N2	none (no result: Calb biofilm kill)
COCc1cc(C)nc(OCC(=O)N/N=C\c2cc(C)n(-c3cccc(C(F)(F)F)c3)c2C)c1C#N	none (no result: Calb biofilm kill)
O=C(CN(Cc1cccs1)C(=O)CSc1nnc(COc2ccccc2)o1)NC1CCCC1	EphB4 ephrin blk 20
CCn1nccc1C(=O)Nc1ccc(Cl)cc1Cl	PostGolgi ctrl 31.7
COC(=O)CNC(=O)C(C)NC(=O)CNC(=O)OCc1ccccc1 (stereo not drawn)	none
Cn1c(NCc2ccccc2O)nc2ccccc21	none (no result: EphB4 ephrin blk)
S=c1[nH]nc(-c2ccco2)n1/N=C/c1ccc(Cl)cc1Cl	PostGolgi ctrl 38.8 (no result: Calb biofilm kill)
Cc1onc(-c2c(F)cccc2Cl)c1C(=O)OCC(=O)NC(c1ccccc1)c1ccccc1	none (no result: Calb biofilm kill)
CCOC(=O)NC(Nc1nnc(C)s1)(C(=O)OCC)C(F)(F)F (stereo not drawn)	none
O=C(COC(=O)c1ccccc1[N+](=O)[O-])c1ccc(C2CCCCC2)cc1	PostGolgi ctrl 34.2 (no result: Calb biofilm kill)
CC12CC3CC(C)(C1)CC(C(=O)NC1=NCCS1)(C3)C2	PostGolgi ctrl 38
COC(=O)c1ccc(C2C(C(C)=O)=C(C)Nc3ncnn32)cc1 (stereo not drawn)	none
CC1=C(C(=O)Nc2cccnc2)C(c2ccc3c(c2)OCO3)C2=C(CCCC2=O)N1 (stereo not drawn)	none
O=Cc1cc2ccccc2nc1SCc1ccc(Cl)cc1	PostGolgi yeast 67.6 (no result: Calb biofilm kill)
CCc1ccc(NC(=O)CNS(=O)(=O)c2c(C)noc2C)cc1	none (no result: Calb biofilm kill)
COCn1c(-c2ccc(OC)cc2)nc2ccccc21	none (no result: PostGolgi yeast, PostGolgi ctrl)
O=C1Nc2ccccc2/C1=N/c1sc2c(c1C(=O)NCCc1ccccc1)CCCC2	none (no result: Calb biofilm kill)
CCOC(=O)c1ccc(NC(=O)c2ccc(CN3CCOCC3)cc2)cc1	PostGolgi yeast 94
C=CCn1c(SCC(O)Cn2c3ccccc3c3ccccc32)nnc1-c1ccco1 (stereo not drawn)	PostGolgi ctrl 46.3
O=c1c2ccccc2nc2n1CC/C2=C\c1ccccc1[N+](=O)[O-]	none (no result: Calb biofilm kill)
COc1ccc(/C=N/n2c(=S)n(C)c3ccccc32)cc1OC	Calb biofilm kill 50
Cc1cccc(-n2ncc3c(N4CC(C)CC(C)C4)ncnc32)c1 (stereo not drawn)	PostGolgi ctrl 33
CCOC(=O)/C(=C\c1cccnc1)C(=O)c1cc(C(C)=O)c(Nc2ccccc2)s1	PostGolgi yeast 110.8, PostGolgi ctrl 89.9
CCOc1ccc2nc(N3CCC(C(=O)N4CCN(c5ccccn5)CC4)CC3)sc2c1	PostGolgi ctrl 43 (no result: EphB4 ephrin blk)
CC1CCN(c2cc(N)c(Cl)cc2[N+](=O)[O-])CC1	PostGolgi ctrl 38.1 (no result: Calb biofilm kill)
CCN(CC)CCOC(=O)C1(c2ccc(OC)c(OC)c2)CCCC1	PostGolgi ctrl 49.8
COCc1nc2ccccc2n1Cc1ccc(Br)cc1	PostGolgi ctrl 36
CC1CCN(CCCCOc2ccccc2[N+](=O)[O-])CC1	none (no result: Calb biofilm kill)
Nc1cc(C(=O)OCC(=O)NCc2ccco2)ccc1Cl	none
CCOC(=O)c1cccc(N2C(=O)C3C(C2=O)C2C=CC3C23CC3)c1 (stereo not drawn)	none
Cc1cc(C)c2c(c1)/C(=C/C(=O)c1ccc(Br)s1)C(=O)N2	PostGolgi yeast 103.0, PostGolgi ctrl 70.8
CC(c1nnnn1C(C)(C)C)N(Cc1cccnc1)Cc1ccccc1Cl (stereo not drawn)	PostGolgi ctrl 32.0
CC1(C)CC2CC(C)(CN2C(=O)COc2cccc3ccccc23)C1 (stereo not drawn)	PostGolgi ctrl 46.5
Cc1oncc1C(=O)NC(C)C	none
CCS(=O)(=O)N1CCN(C(=O)c2cc(OC)cc(OC)c2)CC1	PostGolgi ctrl 31.3
O=c1c2cc(Br)cc(Br)c2oc2nc3n(c(=O)c12)CCCS3	PostGolgi ctrl 43
Cc1nc2cc(NCc3nc4ccccc4n3Cc3ccccc3)ccc2n1C	none
O=C1C(NS(=O)(=O)c2cccs2)=C(N2CCN(c3ccccc3)CC2)C(=O)c2ccccc21	PostGolgi ctrl 57
CCn1c(-c2ccc(Cl)cc2)n[nH]c1=S	none
O=C(c1cc(Cl)ccc1Cl)N1CCN(c2ccccn2)CC1	none
Cc1cccc2c1NC(=O)/C2=C\C(=O)c1cccs1	PostGolgi ctrl 52.3
CCOc1cc(/C=N/NC(=O)c2cc(C)[nH]n2)ccc1OC(=O)c1ccc([N+](=O)[O-])cc1	none (no result: Calb biofilm kill)
Cc1cccc(NCc2nc3ccccc3n2Cc2ccccc2)c1	PostGolgi yeast 54, PostGolgi ctrl 66
CCOC(=O)CN1C(=N)N(c2nc(NC(C)C)nc(NC(C)C)n2)CC1=O	none (no result: PostGolgi yeast, PostGolgi ctrl)
COc1ccc(-c2cn(/N=C/c3ccc(Cl)cc3Cl)c(N)n2)cc1	none
Cc1ccc(-c2cn(S(=O)(=O)c3cccc4nsnc34)nc2N)cc1	PostGolgi yeast 48
O=C(Nc1nc(-c2cccs2)cs1)c1ccc(Cl)s1	PostGolgi yeast 32 (no result: EphB4 ephrin blk)
Cn1cc(S(=O)(=O)CC(=O)Nc2ccc3c(c2)OCCO3)c2ccccc21	Calb biofilm kill 22.5 (no result: PostGolgi yeast, PostGolgi ctrl)
Cc1ccc(S(=O)(=O)N(C)c2ccc(C(=O)N3CCN(Cc4ccc5c(c4)OCO5)CC3)cc2)cc1	none

Screening results deposited in PubChem BioAssay by several laboratories.
